Source: PubChem (National Center for Advancing Translational Sciences (NCATS))
KB-3-1 tox: KB-3-1 parental cell cytotoxicity | Potency, µM (titrated, usually from 46.1 µM), hits mostly cytotoxic | KB-3-1 viability, CellTiter-Glo ATP luminescence, 72 h | 400,000 tested, 1.4% active | AID 1347075; further: nearly all actives have a fitted effect of over 60% in size
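Here the drug-naive KB-3-1 line serves as comparator for MDR sub-line selectivity; cells received compound titrations, 72 h at 37 °C, then CellTiter-Glo readout.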
HT1080 IDH1KD tx: HT-1080 IDH1 knockdown cell toxicity (counter line); 360,000 tested, 2% active; AID 686971; HT-1080 IDH1 knockdown viability, ATP luminescence, 48 h; Potency, µM (highest dose often 46.1 µM), hits mostly cytotoxic
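Luminescent ATP read-out (CellTiter-Glo, 10 min at room temperature) after 48 h compound exposure at 37 °C gave viability of IDH1-knockdown HT-1080 cells. Activity was normalised to DMSO and cell-free wells, then fitted as concentration-response curves.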
SW480 rerep: induces DNA re-replication in SW480 colon adenocarcinoma cells; SW480 DNA re-replication, Hoechst DNA content imaging, 48 h; AID 624297; Potency, µM (highest dose often 46.1 µM), hits mostly activators; 340,000 tested, 1.8% active; further: nearly all actives have a fitted effect of over 55% in size
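Image-based DNA-content assay: after two days of treatment, nuclei were labelled with the DNA dye Hoechst and imaged, and hits were compounds raising the count of nuclei showing high fluorescence intensity.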
HT1080-NT tox: kills 2HG-producing HT-1080-NT fibrosarcoma cells; HT-1080-NT fibrosarcoma viability, CellTiter-Glo ATP luminescence, 48 h; Potency, µM (doses to about 46.1 µM), actives largely listed as cytotoxic; 360,000 tested, 1.6% active; AID 686970;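 further: NT is the 2HG producing partner of a matched IDH1 knockdown line; nearly all actives have a fitted effect of over 55% in size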
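750 cells/well, RPMI + 5% FBS; 2 h settle, compound pin-transfer, 48 h at 37 degrees C. CellTiter-Glo 10 min RT, luminescence. Normalized to DMSO and media-only wells.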
MCF10A rereplic: induces DNA re-replication in MCF 10a normal breast cells; 350,000 tested, 2.9% active; AID 624296; Potency, µM (doses to about 46.1 µM), most hits filed as activators; MCF 10A DNA re-replication, Hoechst nuclear intensity, 48 h; further: nearly all actives have a fitted effect of over 50% in size
KB-V1 cytotox: KB-V1 MDR subline cytotoxicity | 400,000 tested, 3.4% active | Potency, µM (doses to about 46.1 µM), hits mostly cytotoxic | KB-V1 MDR cells viability, CellTiter-Glo, 72 h; further: nearly all actives have a fitted effect of over 60% in size
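Luminescent ATP read-out (CellTiter-Glo, 10 min) measures survival of drug-selected KB-V1 MDR cells after 72 h, 37 degrees C compound exposure. Medium: phenol-red-free DMEM, 10% FBS. Values from fitted concentration-response curves.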
Large screens that a line does not name were inactive. Only some compounds are listed: those with a hit (about 8% of all), similar ones and a draw of the others. The call rests on the fitted dose curve; in most records, active means well fitted curve in the direction sought with a large enough effect; inconclusive means small, poorly fitted or top-dose-only effect, or another doubt; inactive means no such curve, though single readings can be large; an effect the other way counts as inactive or inconclusive.

COc1cccc(-c2sc3cc(OC)c(OC)cc3c2-c2ccc(OCCN3CCCCC3)cc2)c1	HT1080 IDH1KD tx 16µM, HT1080-NT tox inconclusive, MCF10A rereplic inconclusive
COc1ccc(CCSc2nnc(C3CCCCC3)n2N)cc1	none
Cc1[nH]c2ccccc2c1C(=O)c1cc(Cc2ccccc2)sc1N	KB-3-1 tox 20.6µM, HT1080 IDH1KD tx inconclusive, HT1080-NT tox inconclusive, KB-V1 cytotox 18.4µM (no result: SW480 rerep, MCF10A rereplic)
COc1ccc(CCn2c(=N)c(S(=O)(=O)c3ccccc3)cc3c(=O)n4ccccc4nc32)cc1	MCF10A rereplic 3.7µM
Cc1ccsc1C(=O)OCC(=O)Nc1ccc(Cl)cn1	none
CC(=O)Nc1ccc(S(=O)(=O)NCCc2ccc(S(N)(=O)=O)cc2)cc1	none
CCOC(=O)C1=C(C)N=c2sc(=Cc3ccc(OCC(=O)O)cc3)c(=O)n2C1c1ccc(Cl)cc1 (configuration not stated)	none (no result: SW480 rerep, MCF10A rereplic)
COc1ccc2c(-c3ccc(OCCN4CCCCC4)cc3)c(-c3ccccc3OC)sc2c1	HT1080 IDH1KD tx inconclusive, HT1080-NT tox inconclusive, MCF10A rereplic inconclusive
O=C(NC(c1ccc(F)cc1)c1cnccn1)C1CCN(CCOc2ccc(Cl)cc2Cl)CC1 (configuration not stated)	HT1080 IDH1KD tx inconclusive, HT1080-NT tox inconclusive (no result: SW480 rerep, MCF10A rereplic)
O=C(c1ccc(F)cc1)N1CCN(C2=NS(=O)(=O)c3ccccc32)CC1	KB-3-1 tox inconclusive
CCOc1ccc(S(=O)(=O)Nc2ccc(F)cc2)c(C)c1C	HT1080 IDH1KD tx 10µM, MCF10A rereplic inconclusive
CCOc1ccccc1NC(=O)c1cc(SC)ccc1Cl	SW480 rerep 18µM, MCF10A rereplic inconclusive, KB-V1 cytotox inconclusive
O=C(Nc1ccc2oc(-c3ccncc3)nc2c1)c1ccc([N+](=O)[O-])o1	KB-3-1 tox inconclusive, HT1080 IDH1KD tx 16µM, SW480 rerep 2.6µM, HT1080-NT tox 6.5µM, MCF10A rereplic 4.1µM
CC12COC3(C(=O)Nc4ccc([N+](=O)[O-])cc4)CC1CCC32C (configuration not stated)	MCF10A rereplic inconclusive
Cc1ccc(-c2ccnc(-c3ccc(O)cc3)n2)cc1	KB-V1 cytotox inconclusive
O=S(=O)(c1ccc2nc(-c3ccccc3)[nH]c2c1)N1CCN(c2ccc(Cl)cc2)CC1	HT1080 IDH1KD tx inconclusive, SW480 rerep inconclusive, MCF10A rereplic 16µM, KB-V1 cytotox inconclusive
Cc1cc(=O)oc2cc(OC(C)C(=O)Nc3ccc(C(N)=O)cc3)ccc12 (configuration not stated)	none
Cc1ccc(OCCCCNC(C)(C)C)c([N+](=O)[O-])c1	KB-V1 cytotox 23.1µM
Cc1c(-c2ccccc2)[nH]n2c(=O)c3c(nc12)CCCC3	SW480 rerep inconclusive, KB-V1 cytotox 21µM
S=C(Nc1ccc(Cl)cc1)NC1CCCCC1	HT1080 IDH1KD tx inconclusive
Cc1ccccc1NC(=O)Cc1nc(COC(=O)c2cc(Br)ccc2O)cs1	MCF10A rereplic 16µM
CC(C)(C)c1cc(C(=O)N2CCc3ccccc32)ccn1	HT1080 IDH1KD tx inconclusive, HT1080-NT tox inconclusive
O=C(CN1c2cccc3cccc(c23)S1(=O)=O)NCCc1ccccc1	KB-V1 cytotox 21µM
CC1(C)CNC(=S)N1Cc1ccccc1	none (no result: SW480 rerep, MCF10A rereplic)
Cc1c(C#N)c(N)nc2c3c(sc12)NC(=O)CC3c1ccc(Cl)cc1 (configuration not stated)	HT1080 IDH1KD tx 16µM, HT1080-NT tox 21µM, MCF10A rereplic inconclusive, KB-V1 cytotox inconclusive (no result: SW480 rerep)
COC(=O)C(C)Sc1nc2c(c(=O)[nH]c(=O)n2C)n1CCCc1ccccc1 (configuration not stated)	none
Cc1cccc2cc3c(N)c(C(=O)N4CCOCC4)sc3nc12	KB-3-1 tox 2.9µM, HT1080 IDH1KD tx inconclusive, SW480 rerep 3.5µM, HT1080-NT tox inconclusive, MCF10A rereplic 4.1µM, KB-V1 cytotox 3.7µM
COc1ccc(Cl)cc1NC(=O)N1CC(=O)Nc2sc3c(c2C1c1ccccc1)CCCC3 (configuration not stated)	none (no result: HT1080 IDH1KD tx, SW480 rerep, HT1080-NT tox, MCF10A rereplic)
CC(C)(CNC(=S)NCCc1ccccc1)CNC(=S)NCCc1ccccc1	KB-3-1 tox inconclusive, HT1080 IDH1KD tx inconclusive, SW480 rerep inconclusive, HT1080-NT tox inconclusive, MCF10A rereplic 23.1µM
CN1CCN(NC(=O)Nc2ccc(Br)cc2Cl)CC1	none
CCn1cc(/C=N\NC(=O)COc2cccc(C)c2C)c(C)n1	KB-V1 cytotox inconclusive
CC1CN(CCS(=O)(=O)c2cc(Cl)ccc2Cl)CC(C)O1 (configuration not stated)	KB-3-1 tox inconclusive, HT1080 IDH1KD tx inconclusive, SW480 rerep inconclusive, HT1080-NT tox inconclusive, MCF10A rereplic 2.9µM, KB-V1 cytotox inconclusive
CC(C)Cn1c(N)c(C(=O)COC(=O)c2cc(C3CC3)nc3ccccc23)c(=O)n(C)c1=O	KB-3-1 tox inconclusive, HT1080 IDH1KD tx inconclusive, HT1080-NT tox 21µM, KB-V1 cytotox inconclusive
Cc1c(NC(=O)COC(=O)/C=C/c2cccc(Cl)c2)c(=O)n(-c2ccccc2)n1C	MCF10A rereplic inconclusive
Cc1cc(C)c2cc(C#N)c(NCCNC(=S)NCCCN3CCOCC3)nc2c1	SW480 rerep inconclusive, MCF10A rereplic inconclusive
CNC(=O)c1nnsc1S(=O)c1ccc(Cl)cc1 (configuration not stated)	KB-3-1 tox inconclusive, HT1080 IDH1KD tx 23µM, SW480 rerep inconclusive, HT1080-NT tox 15µM, MCF10A rereplic 2.3µM
CC(C)CC1Nc2ncnc(N3CCCCC3)c2N(Cc2ccc(Br)cc2)C1=O (configuration not stated)	KB-3-1 tox inconclusive, KB-V1 cytotox inconclusive
c1ccc(-c2nnsc2-c2ncc[nH]2)cc1	HT1080 IDH1KD tx inconclusive
O=C1Nc2ccccc2O/C1=C\c1ccccc1Br	MCF10A rereplic inconclusive
CCOC(=O)CN1CC23C=CC(O2)C(C(=O)NCc2ccccc2OC)C3C1=O (configuration not stated)	none
